Measurements: PubChem BioAssay AID1159580 (chemical genetic matrix, 2015)
In all, about 5,500 compounds went through this assay and about 2,000 (36%) were called active. Not shown: some 18% with an inconclusive outcome. Cut-off read from the data, not from the text of the source: active = normalized growth mostly below about 0.91 (no sharp cut-off); inconclusive = no clear call, values can overlap the other calls; inactive = mostly above about 0.92. The list shows a part of the results.

Experiment: chemical genetic growth profiling, strain panel (AID 1159580);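 note: tested at 20 µM; growth read once vehicle control cultures reached saturation at 30 °C; 1 = growth at the plate median or of vehicle wells; lower values mean less growth of the strain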
Settings: S. cerevisiae deletion strains, growth OD
[1] = locus YBL105C, strain PKC1, active compounds read low
[2] = locus YBR135W, strain CKS1, active compounds read low
[3] = locus YBR136W, strain MEC1, active compounds read low
[4] = locus YDL017W, strain CDC7, active compounds read low
[5] = locus YDL108W, strain KIN28, active compounds read low
[6] = locus YDL214C, strain PRR2, active compounds read low
[7] = locus YDR052C, strain DBF4, active compounds read low
[8] = locus YDR226W, strain ADK1, active compounds read low
[9] = locus YDR477W, strain SNF1, active compounds read low
[10] = locus YER123W, strain YCK3, active compounds read low
[11] = locus YER133W, strain GLC7, active compounds read low
[12] = locus YFL029C, strain CAK1, active compounds read low
[13] = locus YFR003C, strain YPI1, active compounds read low
[14] = locus YFR019W, strain FAB1, active compounds read low
[15] = locus YFR028C, strain CDC14, active compounds read low
[16] = locus YGR040W, strain KSS1, active compounds read low
[17] = locus YGR052W, strain FMP48, active compounds read low
[18] = locus YGR092W, strain DBF2, active compounds read low
[19] = locus YHR030C, strain SLT2, active compounds read low
[20] = locus YHR079C, strain IRE1, active compounds read low
[21] = locus YHR082C, strain KSP1, active compounds read low
[22] = locus YHR205W, strain SCH9, active compounds read low
[23] = locus YIL147C, strain SLN1, active compounds read low
[24] = locus YJL095W, strain BCK1, active compounds read low
[25] = locus YJL157C, strain FAR1, active compounds read low
[26] = locus YJR016C, strain ILV3, active compounds read low
[27] = locus YJR066W, strain TOR1 (second series), active compounds read low
[28] = locus YJR066W, strain TOR1, active compounds read low
[29] = locus YKL048C, strain ELM1, active compounds read low
[30] = locus YKL067W, strain YNK1, active compounds read low
[31] = locus YKL101W, strain HSL1, active compounds read low
[32] = locus YLR113W, strain HOG1, active compounds read low
[33] = locus YLR133W, strain CKI1, active compounds read low
[34] = locus YLR403W, strain SFP1, active compounds read low
[35] = locus YML070W, strain DAK1, active compounds read low
[36] = locus YMR205C, strain PFK2 (second series), active compounds read low
[37] = locus YNL006W, strain LST8, active compounds read low
[38] = locus YNL020C, strain ARK1, active compounds read low
[39] = locus YNL161W, strain CBK1, active compounds read low
[40] = locus YNL183C, strain NPR1, active compounds read low
[41] = locus YNL222W, strain SSU72, active compounds read low
[42] = locus YNL307C, strain MCK1 (second series), active compounds read low
[43] = locus YOL136C, strain PFK27, active compounds read low
[44] = locus YOR061W, strain CKA2, active compounds read low
[45] = locus YOR119C, strain RIO1, active compounds read low
[46] = locus YOR231W, strain MKK1, active compounds read low
[47] = locus YOR329C, strain SCD5, active compounds read low
[48] = locus YPL031C, strain PHO85, active compounds read low
[49] = locus YPL153C, strain RAD53, active compounds read low
[50] = locus YPL204W, strain HRR25, active compounds read low
[51] = locus YPL209C, strain IPL1, active compounds read low
[52] = locus YPL256C, strain CLN2, active compounds read low
[53] = locus YPR025C, strain CCL1, active compounds read low
[54] = locus YPR111W, strain DBF20, active compounds read low
[55] = strain NNK1, active compounds read low

Measured: normalized growth

Clc1ccc(-c2cnc(Nc3cc(Cl)cc(Cl)c3)s2)cc1
active: [1] 0.63 | [2] 0.869 | [6] 0.134 | [9] 0.119 | [10] 0.158 | [11] 0.12 | [12] 0.514 | [14] 0.175 | [16] 0.142 | [17] 0.132 | [18] 0.148 | [19] 0.117 | [20] 0.204 | [21] 0.126 | [22] 0.0742 | [24] 0.16 | [25] 0.149 | [26] 0.791 | [27] 0.116 | [28] 0.109 | [29] 0.215 | [30] 0.164 | [31] 0.174 | [32] 0.163 | [33] 0.117 | [34] 0.0226 | [35] 0.166 | [36] 0.16 | [37] 0.679 | [38] 0.133 | [39] 0.529 | [40] 0.136 | [41] 0.608 | [42] 0.225 | [43] 0.147 | [44] 0.135 | [45] 0.46 | [46] 0.229 | [47] 0.781 | [48] 0.148 | [49] 0.136 | [50] 0.13 | [51] 0.625 | [52] 0.196 | [54] 0.674
inactive: [3] 0.956 | [4] 0.972 | [5] 0.972 | [7] 0.965 | [8] 0.964 | [13] 0.97 | [15] 0.966 | [23] 0.961 | [53] 0.927 | [55] 0.967

Clc1cccc(Nc2ncc(-c3ccc4c(c3)OCCCO4)s2)c1
inactive: locus YAR019C, strain CDC15, active compounds read low 0.978 | [1] 0.989 | [2] 0.981 | [3] 0.98 | locus YBR160W, strain CDC28, active compounds read low 0.983 | [4] 0.988 | locus YDL028C, strain MPS1, active compounds read low 0.956 | locus YDL101C, strain DUN1, active compounds read low 1 | [5] 0.978 | locus YDL132W, strain cdc53, active compounds read low 0.986 | [6] 0.893 | [7] 0.986 | locus YDR054C, strain cdc34, active compounds read low 0.989 | [8] 0.988 | [9] 0.909 | [10] 0.864 | [11] 0.892 | locus YFL009W, strain cdc4, active compounds read low 0.99 | [12] 0.977 | [13] 0.985 | [14] 0.898 | [15] 0.963 | [16] 0.905 | [17] 0.862 | [18] 0.88 | [20] 0.663 | [21] 0.951 | [22] 0.824 | [23] 0.973 | [24] 0.731 | locus YJL128C, strain PBS2, active compounds read low 0.951 | [25] 0.894 | [26] 0.994 | [27] 0.902 | [28] 0.95 | [29] 0.965 | [30] 0.927 | [31] 0.923 | locus YKL193C, strain SDS22, active compounds read low 0.985 | locus YKL203C, strain TOR2, active compounds read low 1.01 | [33] 0.866 | [34] 0.881 | [35] 0.872 | locus YMR001C, strain CDC5, active compounds read low 0.984 | [36] 0.894 | locus YMR277W, strain FCP1, active compounds read low 0.968 | [37] 0.995 | [38] 0.86 | [39] 0.982 | [40] 0.799 | locus YNL207W, strain RIO2, active compounds read low 0.987 | [41] 0.98 | [42] 0.864 | locus YOL078W, strain AVO1, active compounds read low 0.972 | [43] 0.873 | [44] 0.86 | [45] 0.953 | [46] 0.759 | [47] 0.984 | [48] 0.889 | [49] 0.872 | [50] 0.86 | [51] 0.983 | [53] 0.968 | locus YPR106W, strain ISR1, active compounds read low 0.971 | [54] 0.959 | [55] 0.974 | strain TSCII, active compounds read low 0.971
active: [19] 0.67 | [32] 0.682 | [52] 0.717
